Reference: PubChem BioAssay AID504607 (Sanford-Burnham Center for Chemical Genomics, 2011)
About 4,800 (77%) of roughly 6,200 compounds were called active. The set was probably picked from earlier hits. Not all results are given here. A number with no mark means an inactive call.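 Rule for the calls: active = mean inhibition at 8 µM reaching about 37%, which flags the compound as non-specific (limit read from the data); inactive = the rest.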

Test: full-length luciferase signal inhibition, confirmation, counter-screen for Mdm2/MdmX interaction inhibitor project, cell-based, single concentration, SaOS-2 (AID 504607);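 note: p53-null SaOS-2 cells with luciferase driven by a doxycycline-inducible promoter; compound on cells about two nights before reading with doxycycline added after day one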
Conditions: SaOS-2 full-length luciferase counterscreen, luminescence; at 8 µM; active compounds read high

SMILES	inhibition
O=C1[C@H]2[C@@H](c3ccc(F)cc3)N3C(=O)N(c4ccc(C(F)(F)F)cc4)C(=O)[C@@]3(Cc3ccccc3)[C@H]2C(=O)N1C1CCCCC1	48.6% (active)
CCOc1cc(C(=O)N2CCc3cc(OC)c(OC)cc3C2)ccc1OC(F)F	86.4% (active)
CC(=O)Nc1ccc(NC(=O)C(C)OC(=O)c2ccccc2C(=O)c2ccc(Cl)c([N+](=O)[O-])c2)cc1 (stereo not given)	52.9% (active)
CCOC(=O)/C=C/C(=O)OCC(=O)NC(c1ccccc1)c1ccccc1	56.8% (active)
Cc1c(/C=N\NC(=O)c2cc3ccccc3o2)c2ccccc2n1C	61.8% (active)
Cc1ccc(-c2csc(NC3OC(=O)c4ccccc43)n2)cc1 (stereo not given)	23.7%
Cc1ccccc1C(CC(=O)c1cccs1)C(C#N)C#N (stereo not given)	45.1% (active)
O=C(CCCCCn1c(=S)[nH]c2cc3c(cc2c1=O)OCO3)N1CCN(c2ccc(F)cc2)CC1	79.3% (active)
COc1ccc(C(CCN(Cc2ccc(OC)c(OC)c2)C(=O)CCl)c2ccccc2)cc1 (stereo not given)	58.4% (active)
Cc1ccc(C(=O)N/C(=C/c2ccc(-c3cccc([N+](=O)[O-])c3)o2)C(=O)NCCCN(C)C)cc1	44.1% (active)
COc1ccccc1N1CCN(c2ncnc3sc(C)c(-c4ccccc4)c23)CC1	80.6% (active)
COc1ccc(-c2ccc(Nc3ccc(S(=O)(=O)N4CCCC4)cc3)nn2)cc1OC	77.8% (active)
O=C(Nc1ccc(C(=O)N2CCOCC2)cc1)Nc1cccc(C(F)(F)F)c1	49.8% (active)
COC(=O)c1c(NC(=O)COc2ccc(Cl)cc2Cl)sc2c1CC(C)(C)NC2(C)C	3.07%
COc1ccc2[nH]c(=O)c(CN(Cc3cccnc3)S(=O)(=O)c3ccccc3F)cc2c1	56.2% (active)
O=C(CN1C(=O)c2ccccc2S1(=O)=O)N1CCc2ccccc21	15.9%
Nc1nonc1-c1nc2ccccc2n1Cc1ccc(F)cc1	71.9% (active)
Cc1cccc(Nc2ccccc2C(=O)NCc2ccco2)c1C	39.6% (active)
C=CCn1c(SCc2c(C)noc2C)nc2sc3c(c2c1=O)CCC(C)C3 (stereo not given)	52.9% (active)
Cc1ccc(C(=O)Nc2sc(Cc3ccc4c(c3)OCO4)c(C)c2C(N)=O)cc1	89.9% (active)
O=C(Nc1ccc2ccccc2c1)Nc1ccc2snnc2c1	44.4% (active)
Cc1oc2c(c1C(=O)N1CCOCC1)C(=O)c1ccccc1C2=O	56.8% (active)
O=C(CC(O)(C(F)(F)F)C(F)(F)F)Nc1ccc(Cl)c(Cl)c1	58.1% (active)
Cc1ccc2occ(/C=N/NC(=O)c3ccccc3C)c(=O)c2c1	34.4%
CCCOc1ccccc1C1CC(=O)Nc2cc3c(cc21)OCO3 (stereo not given)	74.9% (active)

SMILES	inhibition
c1ccc(C2CCC(N3CCC(N4CCCCC4)CC3)CC2)cc1 (stereo not given)	38.2% (active)
Oc1c(Br)cccc1/C=N/Nc1c(F)c(F)c(F)c(F)c1F	56.7% (active)
CC(=O)c1ccc(S(=O)(=O)N2CCN(C(=O)/C=C/c3ccc4ccccc4n3)CC2)cc1	46.9% (active)
COc1ccc(OC)c(C2C3=C(N=c4s/c(=C\c5cccc(O)c5)c(=O)n42)c2ccccc2CC3)c1 (stereo not given)	41.8% (active)
Cc1nnc(NC(=O)Nc2ccc(Cl)c(Cl)c2)s1	33.4%
COc1ccc(CS(=O)/C(Cl)=C(/Cl)C(=O)Nc2ccc(OC)nc2)cc1 (stereo not given)	-0.43%
O=C(CCCN1C(=O)/C(=C\c2ccccc2)SC1=S)Nc1ccccc1O	30.3%
NC(N)=Nc1nc(-c2ccccc2)c2cc(Cl)ccc2n1	53.4% (active)
CC[C@]1(O)CC2CN(CCc3c([nH]c4ccccc34)[C@@](C(=O)OC)(c3cc4c(cc3OC)N(C=O)[C@H]3[C@@](O)(C(=O)OC)[C@H](OC(C)=O)[C@]5(CC)C=CCN6CC[C@]43[C@@H]65)C2)C1 (stereo not given in full)	102% (active)
Cc1nnc(N/N=C/c2ccccn2)[nH]c1=O	20.6%
Cn1c(=O)n(C)c2cc(C(=O)Nc3ccc4c(c3)OCO4)ccc21	56.6% (active)
COc1ccc(/C=C/C(=O)c2ccc(NS(=O)(=O)c3ccc(C)cc3)cc2)cc1O	65.2% (active)
Cc1cccc(-c2oc3ccc(-c4ccc5c(c4)OCO5)cc3c2C#Cc2cncn2C)c1	80.9% (active)
COc1ccc(-c2cc(C(F)(F)F)nc(S(C)(=O)=O)n2)cc1OC	24.3%
CC[C@H]1CN2CCc3cc(OC)c(OC)cc3[C@@H]2C[C@@H]1C[C@H]1NCCc2cc(OC)c(OC)cc21	51.2% (active)
Cc1ccc(CS(=O)(=O)c2ncc(Cl)c(C(=O)Nc3nnc(C)s3)n2)cc1	50.9% (active)
COc1cc(N=Cc2c(O)[nH]c3ccccc23)cc(OC)c1OC	47% (active)
Cc1nc2ccccc2nc1N/N=C/c1ccc(O)cc1O	46.2% (active)
COc1cccc(/C=N/Nc2cc(C)nc(-c3ccccc3O)n2)c1O	55.6% (active)
COc1ccc(CNC(=O)C(c2ccc(O)cc2)N(Cc2ccco2)C(=O)c2snc(C(N)=O)c2N)cc1 (stereo not given)	88.8% (active)
Cc1cccc(N(C)C(=O)c2cc3c(=O)[nH]c4ccc(C)cc4c3s2)c1	43.4% (active)
Cc1ccc(OCCOCCOc2ccc(Br)cc2/C=N\NC(=O)c2ccncc2)cc1	45.5% (active)
Cc1cc(=O)oc2cc(OCC3CC(c4ccccc4Cl)=NO3)ccc12 (stereo not given)	117% (active)
N#CC1=C(N)Oc2cc(O)ccc2C1C1CCCCC1 (stereo not given)	56.5% (active)
CN(Cc1ccccc1)CC(O)COc1ccc(CNCc2cc3ccccc3s2)cc1 (stereo not given)	79.3% (active)

SMILES	inhibition
Oc1ccc(/C=N/Nc2nc(-c3ccccc3F)nc3ccccc23)c(O)c1	31%
Cc1ccc(OCC(O)CN2CCN(CC(O)COc3ccc(C)cc3Cl)CC2)c(Cl)c1 (stereo not given)	71.1% (active)
COC(=O)CCNc1ccc2c(c1)OCCO2	51.5% (active)
Clc1cccc(Cl)c1OCCOCCNCc1ccccc1	33%
CC[C@]1(O)C[C@@H]2CN(CCc3c([nH]c4ccccc34)[C@@](C(=O)OC)(c3cc4c(cc3OC)N(C)[C@H]3[C@@](O)(C(=O)OC)[C@H](OC(C)=O)[C@]5(CC)C=CCN6CC[C@]43[C@@H]65)C2)C1	94.7% (active)
Cn1cc(/C=C/c2nc3ccccc3c(=O)n2-c2cccc([N+](=O)[O-])c2)c2ccccc21	90.7% (active)
COc1cccc(-c2sc3ccc(OC)cc3c2-c2ccc(OCCN3CCCCC3)cc2)c1	32.7%
Cn1nc(-c2ccccc2)c(CSc2cccc(Cl)c2)c1Cl	51.5% (active)
CN(NC(=O)c1ccccc1)c1nc2ccccc2nc1C(F)(F)F	68.8% (active)
COc1cc(NS(=O)(=O)c2ccc3ccccc3c2)c2ncccc2c1	22.5%
O=[N+]([O-])/C=C/c1ccc2c(ccn2Cc2ccccc2)c1	49% (active)
C=C(C)C(=O)O[C@H]1C/C(C)=C\C(=O)/C=C(\C)[C@H](O)[C@@H]2OC(=O)C(=C)[C@@H]21	51.4% (active)
COc1cccc(/C=N/NC(=O)c2[nH]nc3c2CCc2ccccc2-3)c1O	27%
COC(=O)Cc1[nH]n(-c2nc3ccccc3s2)c(=O)c1C(C)=Nc1ccc(OC)cc1	26.2%
COc1ccc(Nc2oc(-c3ccccc3Cl)nc2C#N)cc1	79% (active)
COc1ccc(-c2cn[nH]c2-c2ccc(OC)cc2)cc1	35.1%
CCOC(=O)CC1C(=O)NCCN1c1nc2c(C)cccn2c(=O)c1/C=C1\SC(=S)N(C(C)CC)C1=O (stereo not given)	101% (active)
COc1ccc(CN(C)C(=O)c2cc(-c3ccc(C)cc3C)nc3ccccc23)c(OC)c1OC	62.1% (active)
O=S(=O)([N-]c1nc2ccccc2nc1-[n+]1ccc(Cc2ccccc2)cc1)c1ccc(Br)s1	56.5% (active)
COc1cccc2sc(N(CCCN(C)C)C(=O)CCS(=O)(=O)c3ccccc3)nc12	21.2%
Cc1ccc(-c2cn3cc(C)ccc3n2)cc1	29%
CC1CN(C(=O)CCC(=O)NCCCN2CCC(Cc3ccccc3)CC2)c2cc(Cl)ccc2O1 (stereo not given)	40.4% (active)
CC(=O)Oc1c(C(=O)c2nnc(C)o2)c(=O)n(Cc2ccccc2)c2ccccc12	36.5% (active)
N#Cc1cccc(NC(=O)COC(=O)c2ccccc2C(=O)c2ccc(Cl)c([N+](=O)[O-])c2)c1	50.4% (active)
O=C(CCl)Nc1cccc(CP(=O)(c2ccccc2)c2ccccc2)c1	27.6%

SMILES	inhibition
OCCCNc1nccc(-c2cc(Nc3cccc(Cl)c3)ncn2)n1	53.2% (active)
COc1ccccc1N1CCN(C(=O)c2cc(=O)c3cc(C)cc(C)c3o2)CC1	101% (active)
CC1=C/C(=N\OS(=O)(=O)c2ccccc2)C=CC1=O	45.1% (active)
CCCCCCCCn1c2c(c(=N)c3c1CCC3)CCCC2	22%
Cc1ccccc1NC(=O)CSc1nc2ccc(Nc3nc(N4CCOCC4)nc(N4CCOCC4)n3)cc2s1	81.4% (active)
CCN1C(=O)c2cccc3c(S(=O)(=O)Nc4ccccc4O)ccc1c23	76.6% (active)
CC(NC(=O)c1ccc(N2CCNCC2)c([N+](=O)[O-])c1)C12CC3CC(CC(C3)C1)C2 (stereo not given)	56.5% (active)
CC(=O)/C(=N\Nc1ccc(Cl)cc1Cl)Sc1cccc2cccnc12	19.1%
CSc1nnc(NC(=O)c2nc(S(=O)(=O)Cc3ccc(C)cc3)ncc2Cl)s1	49.9% (active)
CCN(CC)c1ccc(/C=N/NC(=O)c2cnccn2)c(O)c1	37.9% (active)
COc1ccc(CNc2nc(NCc3ccc(OC)cc3)c3ncn(C4CCCC4)c3n2)cc1	73% (active)
COc1ccc(/C=C/C(=O)Nc2ccc(C34CC5CC(CC(O)(C5)C3)C4)cc2)cc1OC	85.7% (active)
Cc1cc2cc3c(cc2nc1SCC(=O)Nc1c(C)cccc1C)CCC3	60.3% (active)
CCN1/C(=C\c2ccc3ccccc3[n+]2CC)Sc2cc(C)ccc21	25%
CCCCn1c(-c2cccc(C)c2)nc2cc3[nH]c(=O)c(C(C)C)nc3cc21	91.6% (active)
CCOC(=O)/C(=C\c1ccc([N+](=O)[O-])cc1)C(=O)c1cc(C(C)=O)c(Nc2ccccc2)s1	50.6% (active)
CCN1C(=O)/C(=C\N2CCN(c3cccc(Cl)c3)CC2)SC1=S	72.2% (active)
CC(=O)Nc1nc(C)c(-c2csc(Nc3ccc(S(N)(=O)=O)cc3)n2)s1	31.7%
O=C(CCCN1C(=O)/C(=C\c2ccco2)SC1=S)Nc1cccc2ccccc12	28.5%
O=C(Oc1c(-c2ccco2)oc2ccccc2c1=O)c1cccnc1	90.3% (active)
COc1cccc2cc(C(N)=O)/c(=N\NC(=O)c3ccccc3)oc12	137% (active)
COc1ccc2c(c1OC)C(=O)OC2Nc1nc(-c2ccccc2)cs1 (stereo not given)	51.2% (active)
Oc1c(CN2CCN(c3ccc(F)cc3)CC2)cc(Cl)c2cccnc12	25.7%
Cc1ccc2nc(-c3ccncc3)cc(C(=O)Nc3ccc4c(c3)OCCO4)c2c1	44.2% (active)
COC(=O)c1sc(-c2ccc(C(C)(C)C)cc2)cc1NC(=O)/C=C/C(=O)O	55.9% (active)
